Reference: PubChem BioAssay AID1159580 (chemical genetic matrix, 2015)
Among all 5,500 compounds or so, about 2,000 (36%) were called active. Roughly 18% stayed inconclusive and do not appear here. Rule as the data show it: active = normalized growth mostly below about 0.91 (no sharp cut-off); inconclusive = no clear call, values can overlap the other calls; inactive = mostly above about 0.92. The list shows a part of the results.

Experiment: chemical genetic growth profiling, strain panel (AID 1159580);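 also: tested at 20 µM; growth read once vehicle control cultures reached saturation at 30 °C; 1 = growth at the plate median or of vehicle wells; lower values mean less growth of the strain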
Settings: S. cerevisiae deletion strains, growth OD

Measured: normalized growth

Oc1ccc2c3c1O[C@H]1c4[nH]c5ccccc5c4C[C@@]4(O)C(C2)N(CC2CC2)CCC314 (stereo not given in full)
inactive: locus YAL013W, strain DEP1, stronger effect = lower value 0.989 | locus YAL040C, strain CLN3, stronger effect = lower value 1 | locus YCL061C, strain MRC1 (second series), stronger effect = lower value 1.01 | locus YDR363W, strain ESC2, stronger effect = lower value 1.02 | locus YER002W, strain NOP16, stronger effect = lower value 1.02 | locus YGR078C, strain PAC10, stronger effect = lower value 1.02 | locus YMR263W, strain SAP30, stronger effect = lower value 1.01 | locus YMR307W, strain GAS1, stronger effect = lower value 0.993 | locus YNL175C, strain NOP13, stronger effect = lower value 1.02 | locus YNL197C, strain WHI3, stronger effect = lower value 1 | locus YNL224C, strain SQS1, stronger effect = lower value 1.01 | locus YNL322C, strain KRE1, stronger effect = lower value 0.999 | locus YOR083W, strain WHI5 (second series), stronger effect = lower value 1.01 | locus YPL055C, strain LGE1, stronger effect = lower value 0.987

Fc1ccc(NC(=S)N2CCCN(Cc3ccc(Cl)cc3Cl)CC2)cc1
active: locus YLR113W, strain HOG1, stronger effect = lower value 0.821
inactive: locus YAR019C, strain CDC15, stronger effect = lower value 0.989 | locus YBL105C, strain PKC1, stronger effect = lower value 0.984 | locus YBR135W, strain CKS1, stronger effect = lower value 0.992 | locus YBR136W, strain MEC1, stronger effect = lower value 0.985 | locus YBR160W, strain CDC28, stronger effect = lower value 0.982 | locus YDL017W, strain CDC7, stronger effect = lower value 0.982 | locus YDL028C, strain MPS1, stronger effect = lower value 0.99 | locus YDL101C, strain DUN1, stronger effect = lower value 0.985 | locus YDL108W, strain KIN28, stronger effect = lower value 0.992 | locus YDL132W, strain cdc53, stronger effect = lower value 0.989 | locus YDL214C, strain PRR2, stronger effect = lower value 0.987 | locus YDR052C, strain DBF4, stronger effect = lower value 0.986 | locus YDR054C, strain cdc34, stronger effect = lower value 0.982 | locus YDR226W, strain ADK1, stronger effect = lower value 0.973 | locus YDR477W, strain SNF1, stronger effect = lower value 1 | locus YER123W, strain YCK3, stronger effect = lower value 1.02 | locus YER133W, strain GLC7, stronger effect = lower value 1 | locus YFL009W, strain cdc4, stronger effect = lower value 0.992 | locus YFL029C, strain CAK1, stronger effect = lower value 0.979 | locus YFR003C, strain YPI1, stronger effect = lower value 0.984 | locus YFR019W, strain FAB1, stronger effect = lower value 0.998 | locus YFR028C, strain CDC14, stronger effect = lower value 0.997 | locus YGR040W, strain KSS1, stronger effect = lower value 1.01 | locus YGR052W, strain FMP48, stronger effect = lower value 1.09 | locus YGR092W, strain DBF2, stronger effect = lower value 1.01 | locus YHR030C, strain SLT2, stronger effect = lower value 0.903 | locus YHR079C, strain IRE1, stronger effect = lower value 0.964 | locus YHR082C, strain KSP1, stronger effect = lower value 1.15 | locus YHR205W, strain SCH9, stronger effect = lower value 0.989 | locus YIL147C, strain SLN1, stronger effect = lower value 0.977 | locus YJL095W, strain BCK1, stronger effect = lower value 1.02 | locus YJL128C, strain PBS2, stronger effect = lower value 0.959 | locus YJL157C, strain FAR1, stronger effect = lower value 1.01 | locus YJR016C, strain ILV3, stronger effect = lower value 0.992 | locus YJR066W, strain TOR1 (second series), stronger effect = lower value 0.966 | locus YJR066W, strain TOR1, stronger effect = lower value 1.11 | locus YKL048C, strain ELM1, stronger effect = lower value 0.981 | locus YKL067W, strain YNK1, stronger effect = lower value 0.989 | locus YKL101W, strain HSL1, stronger effect = lower value 0.987 | locus YKL193C, strain SDS22, stronger effect = lower value 0.994 | locus YKL203C, strain TOR2, stronger effect = lower value 1.05 | locus YLR133W, strain CKI1, stronger effect = lower value 1.01 | locus YLR403W, strain SFP1, stronger effect = lower value 1.01 | locus YML070W, strain DAK1, stronger effect = lower value 1 | locus YMR001C, strain CDC5, stronger effect = lower value 0.992 | locus YMR205C, strain PFK2 (second series), stronger effect = lower value 0.994 | locus YMR277W, strain FCP1, stronger effect = lower value 0.992 | locus YNL006W, strain LST8, stronger effect = lower value 0.987 | locus YNL020C, strain ARK1, stronger effect = lower value 1 | locus YNL161W, strain CBK1, stronger effect = lower value 0.98 | locus YNL183C, strain NPR1, stronger effect = lower value 1.09 | locus YNL207W, strain RIO2, stronger effect = lower value 0.984 | locus YNL222W, strain SSU72, stronger effect = lower value 0.992 | locus YNL307C, strain MCK1 (second series), stronger effect = lower value 1 | locus YOL078W, strain AVO1, stronger effect = lower value 0.996 | locus YOL136C, strain PFK27, stronger effect = lower value 1.01 | locus YOR061W, strain CKA2, stronger effect = lower value 1.01 | locus YOR119C, strain RIO1, stronger effect = lower value 1.08 | locus YOR231W, strain MKK1, stronger effect = lower value 0.985 | locus YOR329C, strain SCD5, stronger effect = lower value 0.986 | locus YPL031C, strain PHO85, stronger effect = lower value 1.02 | locus YPL153C, strain RAD53, stronger effect = lower value 1.02 | locus YPL204W, strain HRR25, stronger effect = lower value 0.982 | locus YPL209C, strain IPL1, stronger effect = lower value 0.983 | locus YPL256C, strain CLN2, stronger effect = lower value 0.888 | locus YPR025C, strain CCL1, stronger effect = lower value 0.987 | locus YPR106W, strain ISR1, stronger effect = lower value 0.99 | locus YPR111W, strain DBF20, stronger effect = lower value 0.975 | strain NNK1, stronger effect = lower value 0.983 | strain TSCII, stronger effect = lower value 0.984
